Shown are actives, neighbours in structure and some others; about 2.4% of the full set was active somewhere.
ClpP mod – qHTS Assay for Activators of ClpP. purified B. subtilis ClpP, FRET peptide cleavage, 20 min. Potency, µM (titrated, usually from 57.5 µM), for the others: at the highest dose activity change, negative = active. 340,000 compounds, 1.9% hits; active means well fitted falling curve with a large enough effect; inconclusive means small, poorly fitted or top-dose-only effect; inactive means no such curve, though single readings can be large or run the other way; further: the source files actives as falling curves though it sought activators and does not explain the sign; nearly all actives have a fitted effect of over 65% in size
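ClpP 10 microg/mL final, pH 8 Tris/KCl buffer with BSA, glycerol, Tween-20; compound pinned in; FRET-FV substrate; RT 20 min; Ex320/Em430; ΔFRET vs ADEP 5.8 microM, DMSO, no enzyme.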
Rango-impB inh – prevents formation of the Rango-importin beta complex | Q14974 | Rango CFP/YFP FRET sensor + importin beta, 45 min | Potency, µM (doses to about 92.2 µM), without a hit: at the top dose inhibition of complex formation | 340,000 compounds, 0.031% hits | AID 540263; calls by dose curve;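 further: 0% = DMSO wells and 100% = buffer wells lacking importin beta; nearly all actives have a fitted effect of over 15% in size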
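Inhibition scored from the CFP 486 nm/YFP 530 nm FRET ratio 45 min after adding 0.125 microM importin beta to 50 nM Rango biosensor preincubated 5 min with compound (room temperature, PBS with DTT, Tween-20, BSA). No-importin wells as positive control.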
Rango dissoc inh – inhibitors of RanGTP-induced Rango-importin beta complex dissociation; O95149+P62826; Biochemical FRET Rango-importin beta, RanGTP-induced dissociation; Potency, µM (doses to about 46.1 µM), without a hit: at the top dose activity change, negative = inhibition; 340,000 compounds, 0.071% hits; calls by dose curve; further: % of control where 0% means no effect; nearly all actives have a fitted effect of over 45% in size
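Compounds sat 5 min at room temperature with 0.1 uM Rango biosensor plus 0.25 uM importin beta, then FRET pre-read. RanGTP-RCC1 (0.6 uM Ran, 2mM GTP, 0.2 uM RCC1) added for 45 min, and the CFP/YFP post-read measured blocked complex dissociation.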
TDP1 block – TDP1 (human) enzyme inhibition; recombinant TDP1, AlphaScreen DNA substrate cleavage; 350,000 compounds, 0.28% hits; Potency, µM (doses to about 130 µM), inactives show at the highest dose activity change, negative = inhibition, hits mostly inhibitors; Q9NUW8; further: on the % scale 0 is the no-effect control and ±100 the full control effect; nearly all actives have a fitted effect of over 40% in size
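Enzyme-compound mixtures sat 15 min at room temperature, followed by a 5 min reaction with 15 nM final substrate and 10 min with AlphaScreen beads. Recombinant human Tdp1 was used at 1 nM final.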
PTAP TSG101 blk – blocks PTAP/TSG101 interaction to inhibit HIV-1 budding | Q99816 | Fluorescence polarization, FITC-PTAP peptide / Tsg101 binding | Potency, µM (titrated, usually from 115 µM), inactives show at the top dose activity change, negative = inhibition, hits mostly inhibitors | 340,000 tested, under 10 active | AID 493005; active means well fitted inhibition curve with a large enough effect in the main read-out, with a control signal flat, not every such curve was filed as active; inconclusive means small, poorly fitted or top-dose-only effect, or effect the other way, or a change in a side signal; inactive means no such curve, though single readings can be large or run the other way; further: % of control where 0% means no effect
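Fluorescence anisotropy tracks displacement of a FITC-tagged PTAP peptide (50 nM) from the Tsg101 binding domain (10 uM), following a 20 min room-temperature incubation at pH 7.5.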
12-LOX inh – ALOX12 (human) lipoxygenase inhibition. P18054. Potency, µM (highest dose often 108 µM), for inactives: at the highest dose activity change, negative = inhibition, usual class: inhibitors. purified 12hLO, xylenol orange hydroperoxide absorbance. AID 1671190. 580,000 compounds, 1.1% hits; further: on the % scale 0 is the no-effect control and ±100 the full control effect
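Hydroperoxide product was detected by ferrous iron/xylenol orange as the 573 to 405 nm absorbance ratio. Arachidonic acid at 40 uM (final) was turned over for 30 min at room temperature by 150 nM human 12hLO, pH 7.0 Hepes buffer, after 15 min compound preincubation.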
* marks the source's active call; other numbers are inactive results; ? = inconclusive; / = no result given; ! = not confirmed by another sample; [ ] = another dose, or the depositor's remark. Unless noted, the call rests on the fitted dose curve; in most records, active means well fitted curve in the direction sought with a large enough effect; inconclusive means small, poorly fitted or top-dose-only effect, or another doubt; inactive means no such curve, though single readings can be large; an effect the other way counts as inactive or inconclusive. Potency means the concentration at half of the fitted maximal effect.

SMILES | ClpP mod | Rango-impB inh | Rango dissoc inh | TDP1 block | PTAP TSG101 blk | 12-LOX inh
C=CCNc1nc(C(=O)OCC(=O)N(c2ccccc2)C(C)C)cs1 | / | / | / | / | / | -25%
O=C(O)CCn1ncc2cc(OCC3CCN(C(=O)Cc4ccccc4)CC3)ccc21 | / | / | / | / | / | -5%[176 µM]
N#Cc1nc(Nc2cccc([N+](=O)[O-])c2)nc(NC2CCCC2)n1 | / | / | / | 4% | / | /
CC(=O)NC1(C)CCN(Cc2ccc(-c3cccc(F)c3)cc2)C1 (configuration not stated) | / | / | / | / | / | 50µM*
O=C(NC(=S)Nc1c(Cl)cc(Cl)cc1Cl)c1ccccc1 | -2% | / | / | / | / | 35µM*
CC(C)(C)c1ccc(Cc2n[nH]c(=S)[nH]c2=O)cc1 | / | 6% | 8% | / | -4% | 16µM*
Cc1ccc(NC(=O)CSc2nnc(-c3ccncc3)s2)cc1 | / | 3% | 36% | -1% | -2% | -9%
COC(=O)COc1ccc(/C=N/NC(=O)c2ccc(N(Cc3ccccc3)S(C)(=O)=O)cc2)cc1 | 32µM* | -2% | -8% | 3% | 2% | 12%
Cc1cc2c(c(=O)n1Cc1cccnc1)C(c1cc3c(cc1Br)OCO3)C(C#N)=C(N)O2 (configuration not stated) | / | / | / | / | / | 1%
Cc1cc(NC(=O)CSc2nnc(-c3cccnc3)n2Cc2ccccc2)no1 | 3.2µM* | -1% | 1% | 3% | -2% | 4%
COc1cc(-c2ccc(Nc3ccccc3C(=O)O)c(OC)c2)ccc1Nc1ccccc1C(=O)O | / | -6% | -3% | / | -5% | 35µM*
Cc1cccc(OCc2n[nH]c(=S)o2)c1C | -1% | ? | 1% | 0% | -4% | -10%
O=C(NC12CC3CC(CC(C3)C1)C2)c1ccccc1O | 28µM* | -2% | 9% | 2% | -1% | -29%
Cc1ccc(NC(=O)CN(C)C(=O)c2sc3cc(Cl)ccc3c2Cl)cc1 | 4% | -1% | 5% | / | -5% | 1%
CCCCc1[nH]c(=O)c(C#N)c2c1CSC(C)(C)C2 | ? | ? | -22% | 5% | -6% | ?
C/C(=N/N=C(c1ccccc1)c1ccccc1)c1ccccn1 | / | / | / | / | / | 51%
COc1ccc(-c2nc(CSCC(=O)NCCC3=CCCCC3)c(C)o2)cc1OC | 25µM* | -3% | -7% | 4% | -11% | 46%
O=C(c1ccco1)N1CC(Oc2cccc(-c3nc(-c4ccccc4)no3)c2)C1 | / | / | / | / | / | -2%
COc1ccc(-c2nnc(NC(=O)CSc3ccc(C)cc3)s2)cc1OC | -15% | -3% | -4% | 3% | 1% | -13%
O=C1N=c2ccccc2=C1c1sc(=S)n(NC(=O)c2cccc(O)c2)c1O | 3% | 0% | 1% | 8% | -1% | -30%
COc1ccccc1N1CSC2=C(C#N)C(c3ccc(SC)cc3)CC(=O)N2C1 (configuration not stated) | 13% | ? | ? | 6% | -5% | 11µM*
Cc1ccc(N(CC(=O)NC2CCCC2)C(=O)CCC(=O)Nc2ccccn2)cc1 | / | 3% | -8% | / | 1% | 27%
Cc1ccc(-c2csc(NC(=O)CSc3nc4ccccc4[nH]3)n2)cc1 | 1% | -2% | 14% | 4% | -5% | -4%
Cc1cc(N2CCN(C(C(=O)O)c3c[nH]c4cc(Cl)ccc34)CC2)nc2ccccc12 (configuration not stated) | / | / | / | / | / | 18µM*
CCOC(=O)C1CCCCN1Cc1cccc(OCc2ccccc2)c1 (configuration not stated) | 0% | -1% | 13% | -6% | -2% | 23%
SMILES | ClpP mod | Rango-impB inh | Rango dissoc inh | TDP1 block | PTAP TSG101 blk | 12-LOX inh
CCCCc1c(C)c2ccc(OCC(C)=O)cc2oc1=O | 4µM* | -1% | 8% | 0% | 0% | 0%
CCc1ccc2c(CN(C)CCOc3ccc(F)cc3)cc(=O)oc2c1 | / | / | / | / | / | 45µM*
O=C(C1CC1)N1C[C@@H]2OCC(=O)N(c3ccccc3)[C@@H]2C1 | / | / | / | / | / | 24%[176 µM]
Cc1nn(C)c(C(=O)N/N=C/c2cccc3ccccc23)c1Cl | 14µM* | -4% | 3% | 0% | -1% | 34%
CCCCN1C(=O)C(O)=C(C(C)=O)C1c1ccc(OC)cc1OC (configuration not stated) | -5% | 1% | 1% | 3% | -2% | 8.9µM*
Cc1ccc(CN(Cc2cc3cc4c(cc3[nH]c2=O)OCCO4)Cc2nnnn2Cc2ccco2)cc1 | 32µM* | ? | -29% | / | -3% | -20%
COc1ccc(CNc2ccnc(-c3ccc4c(c3)OCO4)n2)c(OC)c1 | / | / | / | / | / | 20µM*
CCN(CC)C(=O)CSCc1cccs1 | / | / | / | / | / | -16%
Cc1cc(NCc2ccccn2)n2ncc(-c3ccc(F)cc3)c2n1 | / | / | / | / | / | 37%
O=C(/C=C/c1ccccc1)NC(=S)NNC(=O)c1ccccc1 | / | / | / | / | / | 6.3µM*
CN1CCN(c2c(F)cc3c(=O)c(C(=O)O)cn4c3c2SCC4)CC1 | 28µM* | -1% | 1% | 6% | 0% | ?
CCNCc1ccc(-c2ccc(C(=O)OC)cc2)o1 | / | / | / | / | / | -26%
Cc1ccc(C)c(C(C)NC(=S)NC2CCCCC2)c1 (configuration not stated) | 1% | -4% | -12% | 4% | -1% | 45µM*
COc1ccc2[nH]cc(CCNc3ccnc(-c4ccc5c(c4)OCO5)n3)c2c1 | / | / | / | / | / | 45µM*
Cc1cccc(NC(=O)CC(=O)Nc2cccc(C)c2)c1 | 0% | -4% | -13% | / | 1% | 16%
CCCCc1nn2c(=O)cc(CSCC(=O)Nc3cccc4ccccc34)nc2s1 | / | / | / | / | / | -1%

Source: PubChem BioAssay
